Assay outcomes deposited in PubChem by National Center for Advancing Translational Sciences (NCATS).
The list is not random: actives were taken first. Their share in the collection is about 4.4%.
12-hLO inh – blocks human 12-lipoxygenase activity. Potency, µM (top dose mostly 57.1 µM), for inactives: top-dose activity change, negative = inhibition, most hits filed as inhibitors. P18054. 150,000 tested, 0.12% active. purified 12-hLO, xylenol orange hydroperoxide absorbance; note: nearly all actives have a fitted effect of over 55% in size
Target sequence (P18054 whole entry, looked up): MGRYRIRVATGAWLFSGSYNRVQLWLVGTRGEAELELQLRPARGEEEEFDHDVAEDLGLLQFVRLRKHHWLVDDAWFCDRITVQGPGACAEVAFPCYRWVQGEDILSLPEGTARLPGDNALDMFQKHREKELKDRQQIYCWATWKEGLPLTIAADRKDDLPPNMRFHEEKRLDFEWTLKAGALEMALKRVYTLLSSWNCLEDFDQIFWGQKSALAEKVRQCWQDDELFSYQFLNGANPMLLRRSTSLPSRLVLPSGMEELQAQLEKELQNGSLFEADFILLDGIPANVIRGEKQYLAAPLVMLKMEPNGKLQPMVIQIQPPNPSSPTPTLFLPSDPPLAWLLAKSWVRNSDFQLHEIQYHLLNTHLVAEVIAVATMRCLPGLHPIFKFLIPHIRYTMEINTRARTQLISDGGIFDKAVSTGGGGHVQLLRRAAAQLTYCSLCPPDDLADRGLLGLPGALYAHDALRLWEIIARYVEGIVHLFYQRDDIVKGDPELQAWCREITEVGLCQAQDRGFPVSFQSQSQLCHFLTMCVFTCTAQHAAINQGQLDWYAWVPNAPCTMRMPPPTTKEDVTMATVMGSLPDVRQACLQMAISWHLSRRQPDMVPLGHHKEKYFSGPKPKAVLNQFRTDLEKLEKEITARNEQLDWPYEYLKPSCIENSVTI
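Purified human 12hLO (150 nM final) was preincubated with compounds for 15 min at room temperature in 25 mM Hepes pH 7.0, 0.01% Triton X-100, then reacted with 40 uM arachidonic acid for 30 min. Hydroperoxide was detected with ferrous iron/xylenol orange.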
p53ts 39C tox – p53ts cell cytotoxicity, nonpermissive temperature; H1299-p53A138V viability at 39C, ATP luminescence, 24 h; Potency, µM (doses to about 46.1 µM), for the others: at the top dose activity change, negative = cell killing, hits mostly cytotoxic; 130,000 tested, 1.5% active; AID 902; note: nearly all actives have a fitted effect of over 55% in size
p53ts 32C tox – kills p53ts cells at the permissive temperature; Potency, µM (series often up to 46.1 µM), for inactives: at the top dose activity change, negative = cytotoxicity, most hits filed as cytotoxic; H1299-p53A138V at 32C, ATP luminescence viability, 24 h; 130,000 tested, 0.93% active;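 note: 0% = DMSO and -100% = full killing by reference compound; nearly all actives have a fitted effect of over 55% in size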
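Viability by ATPlite luminescence after 24 h compound treatment (up to 46 uM) at the permissive 32C. Cells are H1299 carrying p53 A138V. Scale runs from DMSO basal to 100 uM tamoxifen as full kill; AC50 from Hill fits.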
HPGD block – inhibitors of human 15-hydroxyprostaglandin dehydrogenase (HPGD); P15428; purified HPGD, NADH fluorescence kinetic, PGE2 substrate; Potency, µM, for inactives: at the highest dose activity change, negative = inhibition, usual class: inhibitors; 150,000 tested, 4.3% active; active = well fitted inhibition curve with a large enough effect, not every such curve was filed as active; inconclusive = small, poorly fitted or top-dose-only effect, or another doubt; inactive = no such curve, though single readings can be large or run the other way
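20 nM HPGD preincubated 15 min at room temperature with compound in 50 mM Tris-HCl pH 8, 0.01% Tween 20. Started with 1 mM NAD+ and 30 uM prostaglandin E2; NADH fluorescence (360/450 nm) read 5 times over 30-s intervals, last minus first.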
* hit, by the source's call; u = inconclusive; x = not tested or not shown; [ ] = another dose, or the depositor's remark. Unless noted, calls come from the whole dose curve; as a rule, active = well fitted curve in the direction sought with a large enough effect; inconclusive = small, poorly fitted or top-dose-only effect, or another doubt; inactive = no such curve, though single readings can be large; an effect the other way counts as inactive or inconclusive. Unless noted, % is set by controls: 0 for no effect and ±100 for the full control effect; potency is the fitted concentration of half-maximal effect.

SMILES	12-hLO inh	p53ts 39C tox	p53ts 32C tox	HPGD block
FC(F)(F)c1cccc(N2CCN(c3nc4ccccc4n4cnnc34)CC2)c1	x	15.8µM*	-1.9%	x
CC(=O)Oc1oc(-c2ccccc2)nc1/C=N/c1ccccn1	-0.3%	x	x	22.4µM*
CCN(CC)c1ccc(SS(=O)(=O)O)cc1	-9.6%	x	x	8.91µM*
CCOC(=O)c1ccc(OCC(=O)c2ccc(O)cc2O)cc1	-5.6%	12.6µM*	12.6µM*	-16.4%
Cc1ccc2nc(NCc3ccccc3)c(C=O)c(=O)n2c1	-2.2%	x	x	u
COc1ccc(N2Cc3cccc(C(=O)Nc4ccc(C(C)C)cc4)c3C2=O)cc1	x	3.98µM*	5.01µM*	x
c1ccc2c(c1)Cc1cc3cc4c(cc3nc1-2)OCO4	-14.8%	1.26µM*	1µM*	u
Cc1ccccc1OCCNC(=O)CSc1ccc(C(F)(F)F)cc1[N+](=O)[O-]	0.2%	x	x	25.1µM*
O=C(COC(=O)CCSc1ccc(Cl)cc1)NCc1ccccc1	-2.4%	x	x	-5.7%
Nc1nc(-c2cccnc2)cc(-c2cc(-c3cccnc3)nc(N)n2)n1	7.9%[11.4 µM]	8.4%[9.22 µM]	-2.9%[9.22 µM]	-7.2%
COc1cc2cc3c4c(cc(OC)c(OC)c4c2cc1OC)CCN3C	u	31.6µM*	31.6µM*	u
Cc1ccc(C(=O)c2cn(CC(=O)NCc3ccccc3Cl)c3nc(C)ccc3c2=O)cc1	x	8.8%	2.3%	x
CSc1nc(-c2ccc(Cl)cc2Cl)[nH]c(=O)c1C#N	-0.1%	x	x	2.51µM*
O=C(c1ccccc1C(=O)N(c1ccccc1)c1ccccc1)N1CCCCC1	-1.8%	x	x	-2.1%
N/C(=N\OC(=O)c1ccccc1Cl)c1ccccc1	0.9%	x	x	11.2µM*
Cn1ncc(Cl)c1C(=O)NC(=S)Nc1sc2c(c1C#N)CCCCC2	-1.6%	x	x	25.1µM*
CN1CCC2(CC1)CCN(C(=O)c1cccc(F)c1)CC2	2.9%	7.8%	-5.0%	-10.5%
COc1ccc(C(=O)Oc2c(CN3CCOCC3)cc(Cl)c3cccnc23)cc1	-17.9%	u	-12.3%	-10.5%
Cc1ccc(CNC(=O)CCS(=O)(=O)c2cc3c4c(c2)CCN4C(=O)CC3)cc1	x	5.5%	2.0%	x
CCc1ccc(CNC(=O)CSCc2cnn(-c3ccccc3)c2-n2cccc2)cc1	x	-14.6%	6.8%	x
COCCOC(=O)c1cc(C(=O)c2cc(F)ccc2O)coc1=N	6.7%	7.5%	3.5%	u
COc1ccc(/C=N/Nc2nncc3ccccc23)cc1	-2.0%	3.16µM*	x	-7.9%
COCCN1C(=O)C(CC(=O)Nc2ccccc2)SC1=Nc1ccc(OC)cc1 (stereo unspecified)	-4.7%	x	x	-6.0%
O=C(Nc1ccc2c(c1)OCCO2)c1cncc(Br)c1	-1.2%	10µM*	10µM*	-6.9%
Cn1nc(-c2ccc(C(=O)Nc3cccc(Cl)c3)cc2)c2ccccc2c1=O	6.2%	x	x	-8.3%
SMILES	12-hLO inh	p53ts 39C tox	p53ts 32C tox	HPGD block
O=c1c2cn[nH]c2[nH]c(=S)n1-c1ccccc1	-0.7%	25.2%	-6.1%	28.2µM*
Cc1[nH]nc2c1/C(=N/O)CC(c1ccccc1)C2 (stereo unspecified)	-0.3%	x	x	14.1µM*
COc1cccc(-c2cc(C(=O)N3CCCCCC3)no2)c1	-10.0%	10µM*	12.6µM*	2.51µM*
CCOc1ccccc1NC(=O)Cc1noc2ccc(C)cc12	x	-13.0%	-4.9%	x
CCOC(=O)c1ccc(NS(=O)(=O)c2ccc(Br)s2)cc1	x	-8.0%	-2.0%	x
Cc1ccc2nc(-c3ccc(NS(=O)(=O)c4ccccc4)cc3)sc2c1	-7.1%	x	x	u
O=C(/C=C/c1ccc(-c2ccccc2)o1)c1ccccc1	-1.4%	x	x	3.55µM*
CCN(CC)S(=O)(=O)c1nnc(NC(=O)COc2ccc(Cl)cc2)s1	x	15.8µM*	u	x
Cc1ccc(C(=O)/C=C/c2ccc(-c3ccccc3[N+](=O)[O-])o2)cc1	-12.1%	x	x	-17.1%
CC(=O)N1CCC(N(Cc2ccc(C)o2)C(=O)Nc2cccc(C(F)(F)F)c2)CC1	x	x	2.8%	x
CCCCOc1cccc(C(=O)N(Cc2sccc2C)C2CCS(=O)(=O)C2)c1 (stereo unspecified)	x	-1.8%	24.7%	x
COc1ccc(Nc2nc(N)c3cc(OC)c(OC)cc3n2)cc1	x	12.6µM*	u	x
O=C(CCCSc1nc(-c2ccco2)cc(C(F)(F)F)n1)NCc1cccs1	-10.7%	61.9%	14.4%	17.8µM*
COc1ccc(CCNC(=O)C(C)n2nc(C)c3sc4ccccc4c3c2=O)c(OC)c1 (stereo unspecified)	x	12.6µM*	u	x
CC(C)c1ccc2oc(-c3cc(NC(=O)c4cccnc4)ccc3Cl)nc2c1	x	u	20µM*	x
Cc1c(/C(O)=C2\C(=O)C(=O)N(CCN(C)C)C2c2cccnc2)cnn1-c1ccccc1 (stereo unspecified)	-3.5%	x	x	-17.6%
Cc1ccc(O)c(C(=O)c2coc(=N)c(C(=O)NC(C)C)c2)c1	3.2%	x	x	17.8µM*
N#CC1=C2SCN(Cc3ccccc3)CN2C(=O)CC1c1ccc2c(c1)OCO2 (stereo unspecified)	-24.6%	-2.3%	1.3%	25.1µM*
COCCn1c(SCC(=O)Nc2ncc(C)s2)nc2sc3c(c2c1=O)CCC3	-6.6%	-11.1%	-0.1%	-10.2%
CC1=C(C(=O)Nc2ccccc2)C(c2ccncc2)C(C#N)=C(SCC(=O)NC(C)C)N1 (stereo unspecified)	-2.8%	x	x	-17.6%
COc1ccc(-n2c(N)c(C(=O)NCc3ccco3)sc2=S)cc1	-18.1%	x	x	u
CC(C)OCC(O)CS(=O)(=O)Cc1ccccc1 (stereo unspecified)	4.7%	x	x	12.6µM*
Oc1ccc(N=Nc2cccc(C(F)(F)F)c2)cc1C=Nc1ccc(N2CCOCC2)cc1	-2.3%	x	x	u
Cc1nc(SCC(=O)c2ccc(Cl)s2)c2oc3ccccc3c2n1	0.4%	x	x	2.24µM*
Clc1ccccc1CN1CCc2nc(N3CCN(c4ncccn4)CC3)ncc2C1	x	-27.0%	-12.6%	x
SMILES	12-hLO inh	p53ts 39C tox	p53ts 32C tox	HPGD block
CCCCCC(=O)NNC(=S)NC(=O)c1cccc([N+](=O)[O-])c1	-11.5%	x	x	10µM*
O=C(C/C(=N/O)c1ccccc1O)C(F)F	-9.4%	x	x	15.8µM*
COc1ccc(NC(=S)Nc2ccc(OC)cc2OC)c(OC)c1	-2.7%	x	x	25.1µM*
O=C(c1cc(C(F)(F)F)cc(C(F)(F)F)c1)N1CCC2(CC1)CCN(c1ccccc1)CC2	1.9%	-20.3%	-19.8%	-5.2%
Cc1c(Cl)cccc1NC(=O)C(C)n1nc(C)c2c(C)n(-c3ccccc3)nc2c1=O (stereo unspecified)	x	16.3%	9.5%	x
O=C(Cn1cnc2c(nnn2Cc2ccccc2F)c1=O)NCC1CCCO1 (stereo unspecified)	-0.8%	-2.8%	-13.5%	u
Cc1ccc(NC(=O)CSc2nnc3[nH]c(=O)cc(-c4ccccc4)n23)cc1Cl	x	1.58µM*	u	x
O=C(NC1CCCCC1)c1cccs1	6.6%	x	x	31.6µM*
N#Cc1c(-c2ccc(Cl)cc2)nc2n(c1=O)CCCS2	-17.3%	x	x	-24.8%
O=C(Nc1ccc2oc(-c3ccccc3)nc2c1)c1cccnc1	7.3%	-8.6%	-5.7%	-29.7%
O=C1c2cccc3c(N4CCCCC4)ccc(c23)C(=O)N1CCO	1.3%	x	x	-4.8%
